# S-ASM inh – blocks human secretory acid sphingomyelinase | Potency, µM (series often up to 57.5 µM), inactives show at the highest dose activity change, negative = inhibition, hits mostly inhibitors | P17405 | placental ASM, HMU-PC fluorogenic substrate, 60 min | hit rate 0.006% among 340,000; also: potency is read from the fitted curve at half-maximal effect
# Target sequence (P17405 47-631 limits assumed): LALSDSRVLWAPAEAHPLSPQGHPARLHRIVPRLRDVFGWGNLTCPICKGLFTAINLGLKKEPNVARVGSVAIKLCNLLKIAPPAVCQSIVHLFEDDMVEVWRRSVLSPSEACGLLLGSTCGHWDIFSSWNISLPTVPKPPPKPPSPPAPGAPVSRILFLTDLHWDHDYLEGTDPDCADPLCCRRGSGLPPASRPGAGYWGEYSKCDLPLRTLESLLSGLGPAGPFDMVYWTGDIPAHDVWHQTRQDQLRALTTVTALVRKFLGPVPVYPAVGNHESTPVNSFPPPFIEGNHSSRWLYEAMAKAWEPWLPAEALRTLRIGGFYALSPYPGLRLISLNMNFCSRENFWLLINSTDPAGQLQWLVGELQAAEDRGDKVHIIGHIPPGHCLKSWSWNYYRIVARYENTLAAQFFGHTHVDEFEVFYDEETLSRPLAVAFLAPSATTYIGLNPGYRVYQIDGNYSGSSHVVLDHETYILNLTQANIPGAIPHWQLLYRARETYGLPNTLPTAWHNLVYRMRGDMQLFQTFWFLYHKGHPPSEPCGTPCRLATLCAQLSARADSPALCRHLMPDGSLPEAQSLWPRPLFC
#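 Steps: dispense placental human ASM, pin compound, wait 10 min at room temperature, add HMU-PC0 substrate at 9 uM final, incubate 60 min at 37 °C, add stop solution raising pH to 10, read fluorescence.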
# Giardia killer – kills Giardia lamblia; Giardia lamblia trophozoite viability; activity change, % at 7.66 µM, hits read low; hit rate 0.15% among 340,000; in the data active = activity change below about -80%; inconclusive = between about -30% and that limit;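 also: parasites exposed to compound for two days anaerobically before the ATP read; % is scaled to controls: 0 for no effect and ±100 for the full control effect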
#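 Trophozoite viability was measured as ATP-dependent luminescence, read 15-30 min after reagent addition. Before that, parasites at 100 cells/well were exposed to compounds for 48 h, anaerobically, at 37 deg C.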
# SW480 rerep – DNA re-replication induction in SW480 cells; SW480 DNA re-replication, Hoechst DNA content imaging, 48 h; Potency, µM (series often up to 46.1 µM), for inactives: top-dose re-replication activation, usual class: activators; hit rate 1.8% among 340,000; AID 624297; also: potency is read from the fitted curve at half-maximal effect; % of control where 0% means no effect; nearly all actives have a fitted effect of over 55% in size
#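 Hoechst fluorescence of nuclei (405 nm excitation, 500-530 nm emission) measured by plate-scanning imager after 48 hr compound exposure at 37 C; re-replication scored as increased number of nuclei with elevated intensity.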
# KB-3-1 tox – KB-3-1 parental cell cytotoxicity; hit rate 1.4% among 400,000; KB-3-1 viability, CellTiter-Glo ATP luminescence, 72 h; Potency, µM (highest dose often 46.1 µM), actives largely listed as cytotoxic; also: potency is read from the fitted curve at half-maximal effect; % is scaled to controls: 0 for no effect and ±100 for the full control effect; nearly all actives have a fitted effect of over 60% in size
#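 Here the drug-naive KB-3-1 line serves as comparator for MDR sub-line selectivity; cells received compound titrations, 72 h at 37 °C, then CellTiter-Glo readout.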
# MCF10A rereplic – DNA re-replication induction in MCF 10a cells. MCF 10A DNA re-replication, Hoechst nuclear intensity, 48 h. Potency, µM (series often up to 46.1 µM), for inactives: at the highest dose activity, positive = re-replication, hits mostly activators. hit rate 2.9% among 350,000. AID 624296; also: potency is read from the fitted curve at half-maximal effect; % of control where 0% means no effect; nearly all actives have a fitted effect of over 50% in size
# KB-V1 cytotox – KB-V1 MDR subline cytotoxicity; KB-V1 MDR cells viability, CellTiter-Glo, 72 h; Potency, µM (series often up to 46.1 µM), most hits filed as cytotoxic; AID 1347076; hit rate 3.4% among 400,000; also: potency is read from the fitted curve at half-maximal effect; % is scaled to controls: 0 for no effect and ±100 for the full control effect; nearly all actives have a fitted effect of over 60% in size
#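 In this primary screen, KB-V1 cells overexpressing P-gp are incubated with library compounds (lowest to highest concentration) for 72 h at 37 degrees C before a luminescent ATP viability read.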
# * = called active by the depositor; i = inactive; ? = inconclusive; . = not tested or not shown; [ ] = remark or other dose. This is a sample that favours compounds with a hit; in the whole collection about 6.9% have one here. Unless noted, calls follow the shape of the dose curve; as a rule, active = well fitted curve in the direction sought with a large enough effect; inconclusive = small, poorly fitted or top-dose-only effect, or another doubt; inactive = no such curve, though single readings can be large; an effect the other way counts as inactive or inconclusive.
SMILES,S-ASM inh,Giardia killer,SW480 rerep,KB-3-1 tox,MCF10A rereplic,KB-V1 cytotox
O=C(N/N=C(\c1ccccc1)c1ccccn1)c1cccc([N+](=O)[O-])c1,-8%,0,-4%,?,5%,i
O=C1N(Cc2ccc(F)cc2Cl)c2ccccc2C12OCCCO2,-4%,35,5%,?,24%,18µM*
CCN(CCn1cccn1)Cc1nc(-c2ccccc2)no1,0%,-2,-2%,i,-1%,23µM*
O=C1c2ccccc2C(=O)N1CCc1c[nH]c2ccccc12,-9%,-27,-81%,i,24%,?
COc1ccc([C@@H]2CC(=O)c3c(O)cc(O[C@H]4O[C@@H](CO[C@H]5O[C@@H](C)[C@@H](O)[C@@H](O)[C@@H]5O)[C@@H](O)[C@@H](O)[C@@H]4O)cc3O2)cc1O,.,.,-5%[20.6 µM],.,3%[20.6 µM],.
Cc1c2cnccc2c(C)c2c1c1ccccc1n2CCOC(=O)c1ccccc1,.,.,.,i,.,i
N#CC(C#N)=C1C=CC=CN1/C(=C\c1ccco1)C(=O)c1ccc(Cl)cc1,-5%,2,2.6µM*,i,1.6µM*,i
COc1ccc(NC(=O)Nc2nnc(C(C)C)s2)cc1,-3%,15,-9%,?,-2%,16µM*
Cc1ccc(SC2=NS(=O)(=O)c3ccccc32)c(C)c1,.,-23,.,i,.,i
Cc1nnc(SCCc2ccccc2)[nH]c1=O,0%,-4,-9%,i,12%,i
CCOC(=O)c1ccc(NC(=O)CCn2nnc3ccccc32)cc1,-1%,-20,0%,?,10%,i
COc1cc(/C=C/C(=O)Nc2nnc(C(C)(C)C)s2)cc(OC)c1OC,2%,24,-8%,i,-1%,?
COc1cc(S(=O)(=O)Nc2c(C)cc(C)cc2C)ccc1Cl,-9%,7,3%,i,9%,18µM*
CSc1ccccc1C(=O)C1CCCN(C(=O)CCc2cccnc2)C1 (configuration not stated),2%,-1,-1%,i,4%,i
Cc1[nH]c2ccc(C(=O)N3CCN(c4ccccc4F)CC3)cc2c1C,.,.,.,i,.,i
NC(=O)c1ccsc1NC(=O)COC(=O)/C=C/c1ccccc1,3%,2,-11%,i,-3%,i
O=C(c1cnn(-c2cccc(F)c2)c1-n1cccc1)N1CCN(c2ccccc2F)CC1,.,.,.,i,.,i
Cc1ccc(Nc2c3c(nc4ccccc24)CCC3)cc1F,.,.,.,21µM*,.,i
Cc1ccc(-n2c(C)cc(C(=O)COC(=O)c3c(C)noc3C)c2C)cc1,-4%,-13,16%,18µM*,18%,6.5µM*
O=C(/C(=C(\O)c1ccccc1)c1nc2ccccc2[nH]1)c1ccccc1,-5%,-10,-2%,?,?,?
CCOc1ccc(OCCNC(=O)c2oc3ccccc3c2COC)cc1,-5%,-9,-5%,i,?,21µM*
CC(=O)N1CCN(c2ccc(NC(=O)COc3ccc(Cl)cc3Cl)cc2)CC1,1%,10,2%,i,23%,?
Cc1csc(NC(=O)Cc2nn(C)c(=O)c3ccccc23)n1,-7%,4,1%,?,-9%,16µM*
Cc1cccn2c(=O)c3cc(C(=O)NC4CCCCC4C)n(C)c3nc12 (configuration not stated),i,45,21µM*,i,15µM*,i
CC(C)Oc1ccccc1C1CC(=O)Nc2cc3c(cc21)OCO3 (configuration not stated),-2%,-16,?,2.6µM*,0.52µM*,1.3µM*
CCOC(=O)c1c(SCCN2CCCC2)n(-c2ccccc2)c(=S)n(-c2ccccc2)c1=O,4%,0,6.5µM*,i,4.6µM*,i
CCOC(=O)CC(NC(=O)c1cc2c(=O)n3cccc(C)c3nc2s1)c1ccc(OCC)c(OC)c1 (configuration not stated),.,.,.,i,.,i
CCn1c(CN2CCCCC2)nc2cc(NC(=O)c3ccccc3[N+](=O)[O-])ccc21,.,.,.,i,.,i
CN(C)S(=O)(=O)c1ccc(C(=O)/C=C/c2cccnc2)cc1,1%,-6,21µM*,i,16µM*,?
